BLM helicase inh – inhibitors of human Bloom syndrome helicase BLM; recombinant BLM DNA unwinding, fluorescence dequenching; Potency, µM (titrated, usually from 56.1 µM), inactives show at the highest dose activity change, negative = inhibition, usual class: inhibitors; 0.2% of 350,000 active;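 further: plate controls were vehicle for no effect and no enzyme for full effect; nearly all actives have a fitted effect of over 35% in size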
Target sequence (P54132 whole entry, looked up): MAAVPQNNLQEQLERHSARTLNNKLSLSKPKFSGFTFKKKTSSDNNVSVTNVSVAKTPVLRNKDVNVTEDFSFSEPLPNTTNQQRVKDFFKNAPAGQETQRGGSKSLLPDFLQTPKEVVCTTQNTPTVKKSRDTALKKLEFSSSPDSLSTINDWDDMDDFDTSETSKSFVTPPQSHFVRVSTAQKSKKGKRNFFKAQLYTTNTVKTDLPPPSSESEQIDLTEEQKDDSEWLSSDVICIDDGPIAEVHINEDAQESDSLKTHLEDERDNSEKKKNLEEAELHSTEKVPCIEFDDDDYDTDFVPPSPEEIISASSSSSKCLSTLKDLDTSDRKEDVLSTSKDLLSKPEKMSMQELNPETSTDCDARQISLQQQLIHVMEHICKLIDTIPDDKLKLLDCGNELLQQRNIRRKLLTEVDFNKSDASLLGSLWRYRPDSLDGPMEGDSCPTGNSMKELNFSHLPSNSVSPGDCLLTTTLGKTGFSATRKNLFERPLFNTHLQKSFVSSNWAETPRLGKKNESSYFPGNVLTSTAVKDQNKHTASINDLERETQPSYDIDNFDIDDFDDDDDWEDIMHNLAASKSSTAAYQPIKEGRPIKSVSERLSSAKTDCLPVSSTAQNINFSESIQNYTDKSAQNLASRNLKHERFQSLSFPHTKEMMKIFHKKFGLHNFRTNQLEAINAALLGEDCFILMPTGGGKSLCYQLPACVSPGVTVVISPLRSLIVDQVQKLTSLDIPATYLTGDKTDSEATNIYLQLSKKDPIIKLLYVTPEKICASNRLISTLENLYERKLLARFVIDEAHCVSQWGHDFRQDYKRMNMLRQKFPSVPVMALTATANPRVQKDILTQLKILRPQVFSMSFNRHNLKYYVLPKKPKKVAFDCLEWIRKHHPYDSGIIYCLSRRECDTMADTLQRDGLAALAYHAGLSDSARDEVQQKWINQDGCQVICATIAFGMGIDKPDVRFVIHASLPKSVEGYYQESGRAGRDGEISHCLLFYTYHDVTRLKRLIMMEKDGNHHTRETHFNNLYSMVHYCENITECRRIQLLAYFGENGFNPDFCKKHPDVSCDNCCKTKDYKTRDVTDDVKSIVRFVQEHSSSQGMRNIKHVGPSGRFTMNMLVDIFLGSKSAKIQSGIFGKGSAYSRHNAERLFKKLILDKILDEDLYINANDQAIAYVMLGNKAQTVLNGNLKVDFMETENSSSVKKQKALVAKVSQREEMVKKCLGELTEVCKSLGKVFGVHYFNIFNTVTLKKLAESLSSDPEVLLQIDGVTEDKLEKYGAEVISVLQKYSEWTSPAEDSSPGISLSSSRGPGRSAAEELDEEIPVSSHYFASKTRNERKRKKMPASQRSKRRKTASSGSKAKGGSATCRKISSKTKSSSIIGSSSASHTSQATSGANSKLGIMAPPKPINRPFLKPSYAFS
KAT2A inh – GCN5L2 (KAT2A) acetyltransferase inhibition. Q92830. AID 504327. Potency, µM (highest dose often 58.9 µM), inactives show at the highest dose activity change, negative = inhibition, hits mostly inhibitors. 0.21% of 390,000 active. GCN5L2 HAT assay, ThioGlo1 CoA-SH fluorescence
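ThioGlo1-coupled HAT assay: 20nM GCN5L2, 70uM acetyl-CoA, 75uM H3(1-25) peptide, pH 7.5. Fluorescence read at 340/540nm at start and after 20 min at room temperature.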
TDP1 block – inhibitors of human tyrosyl-DNA phosphodiesterase TDP1; recombinant TDP1, AlphaScreen DNA substrate cleavage; Q9NUW8; Potency, µM (top dose mostly 130 µM), for the others: at the highest dose activity change, negative = inhibition, most hits filed as inhibitors; 0.28% of 350,000 active; further: nearly all actives have a fitted effect of over 40% in size
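Recombinant E. coli-expressed Tdp1 (1 nM) preincubated with compound 15 min at RT, then 5'-biotin/3'-phosphotyrosine-FITC DNA substrate (15 nM) added for 5 min. AlphaScreen beads (10 ug/ml) added, 10 min RT; tyrosine-FITC cleavage read as signal loss.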
RECQ1 inh – blocks DNA unwinding by human RECQ1; P46063; RECQ1 DNA unwinding, red fluorescence kinetic read; Potency, µM (doses to about 57.3 µM), inactives show top-dose activity, negative = inhibition, usual class: inhibitors; 0.54% of 240,000 active;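 further: plate controls were vehicle for no effect and no enzyme for full effect; nearly all actives have a fitted effect of over 30% in size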
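50 nM RECQ1T1 preincubated 15 min with compound in Tris pH 8.0 buffer with MgCl2, DTT, Tween-20 and 2.5 ug/ml poly(dI-dC); started with 200 nM TAMRA/BHQ-2 forked duplex and 2 mM ATP. Unwinding read as fluorescence (525/598 nm), two reads 2 h apart.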
RGS4 inhibitor – inhibitors of human regulator of G protein signaling 4; Transcreener GDP fluorescence polarization, RGS4-accelerated GTP hydrolysis; Potency, µM (doses to about 114 µM), for inactives: at the top dose activity change, negative = inhibition, actives largely listed as inhibitors; 0.039% of 390,000 active; AID 504845; further: nearly all actives have a fitted effect of over 75% in size
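MLSMR compounds (23 nl, pin-transferred) preincubated 10 min at room temperature with a 500nM (2x) first reagent, then RGS4 at 900nM (2x) plus Transcreener GDP mix added; fluorescence polarization (620/688 nm) read before and after 90 min at 30 °C.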
APE1 inh-1 – APE1 (human) endonuclease inhibition. recombinant APE1, TAMRA/BHQ-2 abasic DNA cleavage fluorescence. Potency, µM (doses to about 65.8 µM), inactives show top-dose activity change, negative = inhibition, actives largely listed as inhibitors. 0.35% of 350,000 active. P27695;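 further: plate controls were vehicle for no effect and reference inhibitor for full effect; nearly all actives have a fitted effect of over 55% in size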
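Measures dequenching upon AP-site incision of a 5'-TAMRA/3'-BHQ-2 THF-containing duplex, 50 nM; human APE1 0.75 nM after 15 min room-temperature exposure to compound; kinetic three-point read at one-minute spacing.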
DNA dye displace – displaces fluorescent dye from DNA, flagging APE1 artifacts. shares compounds with APE1 inh-1. DNA fluorescent dye displacement counterscreen, fluorescence. 7% of 480 active. Potency, µM (doses to about 28.5 µM), without a hit: top-dose activity change, negative = inhibition, most hits filed as inhibitors;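 further: loss of thiazole orange fluorescence as the dye is displaced from duplex DNA; 0% = ThO with dsDNA and no compound and -100% = ThO without dsDNA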
EndoIV counter – Endo IV (E. coli) inhibition counter-screen | AID 2565 | Potency, µM (top dose mostly 27.1 µM), inactives show at the highest dose activity change, negative = inhibition, usual class: inhibitors | 4% of 560 active | shares compounds with APE1 inh-1 | E. coli Endo IV, fluorogenic AP-site DNA cleavage;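 further: plate controls were uninhibited enzyme wells for no effect and no enzyme buffer wells for full effect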
APE1 inh-2 – APE1 (human) endonuclease inhibition, confirmation; shares compounds with APE1 inh-1; purified APE1, fluorogenic abasic-site DNA cleavage; Potency, µM (doses to about 57.1 µM), inactives show at the top dose activity change, negative = inhibition, hits mostly inhibitors; 44% of 750 active; AID 2572; further: nearly all actives have a fitted effect of over 30% in size
APE1 FP inh – compounds that displace a DNA probe from human APE1; shares compounds with APE1 inh-1; APE1 binding to TAMRA-labelled double-stranded DNA, fluorescence polarization displacement; Potency, µM (series often up to 28.5 µM), for inactives: at the highest dose activity, negative = inhibition, actives largely listed as inhibitors; 7% of 480 active; AID 2573
Numbers without * were called inactive; i = inactive; ? = inconclusive; nt = no result given; ! = repeats disagree; [ ] = another dose, or the depositor's remark. Compounds with a hit are over-represented: about 0.87% of the library has one in this group of screens. The call rests on the fitted dose curve; in most records, active means well fitted curve in the direction sought with a large enough effect; inconclusive means small, poorly fitted or top-dose-only effect, or another doubt; inactive means no such curve, though single readings can be large; an effect the other way counts as inactive or inconclusive. Unless noted, on the % scale 0 is the no-effect control and ±100 the full control effect; potency means the concentration at half of the fitted maximal effect.

SMILES	BLM helicase inh	KAT2A inh	TDP1 block	RECQ1 inh	RGS4 inhibitor	APE1 inh-1	DNA dye displace	EndoIV counter	APE1 inh-2	APE1 FP inh
CN(C)C(=O)c1ccc(-c2ccc3ncnc(NCc4cccs4)c3c2)cc1	-5%	-15%	nt	-7%	nt	10µM*	?	-77%[57.1 µM]	7.9µM*	22%[57.1 µM]
COc1cccc([C@@H]2Oc3ccc(Br)cc3C[C@H]2OC(=O)N[C@H]2CCCc3ccccc32)c1	4%	nt	6%	10%	nt	8%	nt	nt	nt	nt
CC1=CCC2C(=O)N(c3nc4ccccc4n3C)C(=O)C2C1 (stereo not drawn)	3%	nt	40µM*	-12%	9%	?	nt	nt	40µM*	nt
O=S(=O)(Nc1cccc2cccnc12)c1ccc(Br)s1	-11%	nt	20%	-4%	nt	-3%	nt	nt	nt	nt
O=C1CCCC(O)=C1N=Nc1cccc(C(=O)O)c1	-2%	-26%	?	32µM*	-2%	10µM*	0%	79%	13µM*	-14%
Cc1nc2c(c(=O)[nH]1)CSCC2	0%	-4%	1%	-10%	nt	14%	nt	nt	nt	nt
Cc1c(C(=O)O)c(O)cc2c1C(=O)c1c(O)c([C@H]3O[C@H](CO)[C@@H](O)[C@H](O)[C@H]3O)c(O)c(O)c1C2=O	-11%	?	0.71µM*!	32µM*!	-41%[56.9 µM]	10µM*!	?	-118%[57.1 µM]	3.2µM*	?
CCOC(=O)C1=C(CSc2nc(-c3ccccc3)ccc2C#N)OC(N)=C(C#N)C1c1cccnc1 (stereo not drawn)	-8%	-2%	3%	-22%	?	-3%	nt	nt	nt	nt
O=C1CCC([N+](=O)[O-])C(c2cccc([N+](=O)[O-])c2)N1 (stereo not drawn)	0%	0%	?	-4%	4%	0.11µM*	-7%	-1%	-5%[24.4 µM]	-2%
O=C(/C=C/c1ccc(O)c(O)c1)O[C@@H](C(=O)O)[C@@H](OC(=O)/C=C/c1ccc(O)c(O)c1)C(=O)O	nt	nt	nt	1%	nt	?	nt	nt	nt	nt
O=C(O)Cc1ccc(C(=O)c2ccc(Cl)cc2)s1	0%	1%	4%	-15%	9%	2%	nt	nt	nt	nt
NN1C(=O)/C(=C\c2ccco2)SC1=S	?	-19%	nt	?	-44%	14µM*	-11%	4%	?	1%
NC(=O)Cn1c(=O)n(Cc2ccco2)c(=O)c2c3c(sc21)CCCCC3	?	-28%	nt	?	?	?	?	3%	10µM*	?
COc1ccc2nc(N3CCCCC3)c(C#N)cc2c1	-9%	-11%	40µM*	-3%	20%	-3%	nt	nt	?	nt
Cc1nn(-c2ccccc2)c(C)c1C(=O)NCc1cccs1	2%	1%	-2%	-6%	14%	?	nt	nt	nt	nt
Cc1ccc(C)n1-c1ccc(C(=O)O)cc1	49%	?	7.9µM*	-6%	nt	14µM*	nt	nt	13µM*	nt
N[C@]1(C(=O)O)CCc2cc(P(=O)(O)O)ccc21	-9%	-19%[0.501 µM]	-4%[56.1 µM]	-7%	212%[56.9 µM]	-14%	nt	nt	nt	nt
CCCCc1nc2c(c3c1C[C@H](C)OC3)CN(C(=O)Nc1cccc(C#N)c1)CC2	-1%[12.4 µM]	nt	6%[12.3 µM]	i[11.5 µM]	nt	-2%[12.4 µM]	nt	nt	nt	nt
Cc1ccc(Nc2c(-c3ccccc3O)nc3cnccn23)cc1	-11%	-8%	3%	i	23%	-6%	nt	nt	nt	nt
CCN1/C(=C/C=C/c2oc3ccc4ccccc4c3[n+]2CC)Oc2ccc3ccccc3c21	-29%	1%	nt	i	?	25µM*	142%	3.2µM*	8.9µM*	i
Cc1ccc(Cl)cc1NS(=O)(=O)c1cc2c(cc1Cl)CCC(=O)N2	nt	nt	2%	nt	nt	nt	nt	nt	nt	nt
Cn1c(N)c(C(=O)COC(=O)Cc2cccs2)c(=O)n(C)c1=O	nt	0%	-5%	nt	17%	4%	nt	nt	nt	nt
C=CC(C)(C)c1c(O)c(CC=C(C)C)c(O)c2c(=O)c3ccc(O)c(O)c3oc12	nt	nt	nt	nt	-25%	nt	nt	nt	nt	nt
COc1ccc(C)c2sc(N(CCCN(C)C)C(=O)c3ccc(S(=O)(=O)N4CCc5ccccc5C4)cc3)nc12	nt	nt	nt	nt	-24%	nt	nt	nt	nt	nt
Cc1ccc([S+](=O)([O-])N(c2ccccc2)[S+](=O)([O-])C(F)(F)F)cc1	0%	nt	3%	-6%	nt	6%	nt	nt	nt	nt
SMILES	BLM helicase inh	KAT2A inh	TDP1 block	RECQ1 inh	RGS4 inhibitor	APE1 inh-1	DNA dye displace	EndoIV counter	APE1 inh-2	APE1 FP inh
O=C(/C=C/c1ccc(O)c(O)c1)O[C@H](Cc1ccc(O)c(O)c1)C(=O)O	22µM*	-16%	nt	3.5µM*	nt	0.13µM*	-5%	100%	0.63µM*	-34%
CC(C)[N+](C)(CCOC(=O)C1c2ccccc2Oc2ccccc21)C(C)C	10%	-10%	3%	?	-6%[56.9 µM]	8.9µM*!	nt	-7%[57.1 µM]	-34%	nt
O=Cc1ccc2oc3nc4n(c(=O)c3c(=O)c2c1)CCCS4	28µM*	?	10µM*	13µM*	?	?	nt	nt	32µM*	nt
CCOC(=O)c1ccc2c(c1)C1C=CCC1C(C(=O)OCC)N2 (stereo not drawn)	-23%	-9%	nt	nt	?	11%	nt	nt	nt	nt
CC1=N/C(=C/c2ccco2)C(=O)O1	2%	-28%	5.6µM*	?	-4%	25µM*	-6%	9%	35µM*	-19%
CCc1cc2c(=O)c(-c3nc4ccccc4n3C)coc2c(CN2CCN(C)CC2)c1O	-12%	-6%	50µM*	?	9%	?	nt	nt	?	nt
O=C(CSc1nc(NS(=O)(=O)c2ccccc2)cc(=O)[nH]1)Nc1ccc(F)cc1	?	?	28µM*	?	?	?	nt	nt	-8%	nt
Cc1ccc(N[S+](=O)([O-])c2cc3c(cc2CCc2ccccc2)NC(=O)CO3)cc1C	nt	nt	2%	nt	nt	nt	nt	nt	nt	nt
COc1ccccc1C1CN(c2ccccc2)N=C1c1cccs1 (stereo not drawn)	-7%	0%	7.9µM*	-9%	-28%	1%	nt	nt	?	nt

Screening results deposited in PubChem BioAssay by National Center for Advancing Translational Sciences (NCATS).
